Source: PubChem
NS1 inh: qHTS Assay for Inhibitors of Influenza NS1 Protein Function. actives 0.4% (n = 270,000). Potency, µM (highest dose often 46.1 µM). AID 2326, 2010; calls by dose curve; further: actives are rising curves; nearly all actives have a fitted effect of over 50% in size
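In this qHTS, NS1 from influenza A is expressed in budding yeast, where it slows growth. Cells are switched from glucose to 2% galactose medium (pH 6.0, -URA), treated with compound, and growth recovery is read at OD600.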
Cruzain Triton: qHTS Assay for Promiscuous and Specific Inhibitors of Cruzain (with detergent); Cruzipain (Trypanosoma cruzi), P25779; purified cruzain, Z-FR-AMC fluorescence, 0.01% Triton; Potency, µM, usual class: inhibitors; actives 0.43% (n = 200,000); AID 1478, 2009; further: nearly all actives have a fitted effect of over 40% in size
Target sequence (P25779 123-467 limits assumed): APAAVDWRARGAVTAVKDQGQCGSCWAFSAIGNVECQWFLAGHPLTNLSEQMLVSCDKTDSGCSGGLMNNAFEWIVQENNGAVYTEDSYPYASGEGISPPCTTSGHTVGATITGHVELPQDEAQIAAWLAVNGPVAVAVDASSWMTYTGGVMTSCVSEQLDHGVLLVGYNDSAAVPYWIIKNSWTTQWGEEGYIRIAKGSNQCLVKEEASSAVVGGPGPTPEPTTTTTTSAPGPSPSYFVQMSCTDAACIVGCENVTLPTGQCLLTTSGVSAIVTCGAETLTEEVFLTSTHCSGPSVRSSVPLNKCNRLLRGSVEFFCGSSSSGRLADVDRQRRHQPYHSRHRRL
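Z-FR-AMC hydrolysis (2 uM substrate) by cruzain (1.5 nM) monitored kinetically at ex 360/em 450 nm after 15 min room-temperature compound exposure; 0.01% Triton X-100, pH 5.5, 5 mM DTT.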
Cruzain noTriton: qHTS Assay for Promiscuous and Specific Inhibitors of Cruzain (without detergent); purified cruzain, Z-FR-AMC fluorescence, no detergent; Cruzipain (Trypanosoma cruzi), P25779; AID 1476, 2009; actives 2.3% (n = 200,000); Potency, µM, hits mostly inhibitors; further: nearly all actives have a fitted effect of over 40% in size
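Detergent-free condition (0.00005% Triton X-100) in acetate buffer pH 5.5 with DTT. 1.5 nM enzyme and compound were pre-mixed 15 min, then 2 uM Z-FR-AMC substrate added; reaction progress from fluorescence change between first and third reads (60 s).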
A number is an active result; . = inactive; ? = inconclusive; / = no result given; ! = not active in a repeat. The sample as a whole holds a higher share of hits than the screen did. Unless noted, the call rests on the fitted dose curve; in most records, active means well fitted curve in the direction sought with a large enough effect; inconclusive means small, poorly fitted or top-dose-only effect, or another doubt; inactive means no such curve, though single readings can be large; an effect the other way counts as inactive or inconclusive.

SMILES	NS1 inh	Cruzain Triton	Cruzain noTriton
CC1CCN(CCCNC(=O)CCNC(=O)Cn2cnc3ccccc3c2=O)CC1	.	/	/
CC(C)(C)C(=O)Nc1ccc(C(=O)N/N=C/c2ccccc2OC(=O)c2ccccc2)cc1	.	.	.
CCCS(=O)(=O)c1nc(S(=O)(=O)c2ccc(Cl)cc2)c(N2CCC(O)CC2)s1	.	/	/
COc1cc(C)ccc1OCCOc1cc(C)ccc1Cl	?	.	20µM
COC(=O)c1c(NC(=O)c2c(OC)cccc2OC)sc2c1CCCC2	/	.	.
Cc1ccc(Cl)cc1NC(=O)CCn1cnc2ccccc2c1=O	/	.	.
Nc1nc(-c2ccccc2)cn1/N=C/c1ccccc1	.	/	/
CC(=O)c1ccc(NC(=O)CCn2cccn2)cc1	/	.	.
CCNC(=S)N/N=C(\C)c1ccc(Cl)s1	.	.	.
CC1CCc2nc(NC(=O)CN3CCN(Cc4ccc5c(c4)OCO5)CC3)sc2C1 (stereo not given)	.	.	.
COc1ccc(Oc2ncc3nc(-c4ccc(F)cc4)c(=O)n(C4CC4)c3n2)cc1	/	.	.
Cc1cc(C(=O)OCC(=O)NC(C)(C)C)c2ccccc2n1	.	.	.
CC(C)c1ccc(NC(=O)CN(Cc2ccccc2)S(C)(=O)=O)cc1	.	.	.
CCCNC(=O)c1cc2c3ccccc3n(C)c2s1	.	.	.
COC(=O)c1cc(-c2ccccc2)sc1NC(=O)CN1C(=O)c2ccccc2C1=O	.	.	25µM
CC1(C)CC2CC(C)(CN2C(=O)COC(=O)CNC(=O)c2ccc(Cl)c(Cl)c2)C1 (stereo not given)	.	7.9µM	7.9µM
COc1ccc(CCNc2nc3ccccc3n3nnnc23)cc1OC	.	.	.
CCCCn1c(-c2cccnc2)n[nH]c1=S	.	.	.
COc1cc(NC(=O)COC(=O)CNC(=O)c2ccc(Cl)cc2)c(C)cc1[N+](=O)[O-]	.	12.6µM	10µM
O=C(COC(=O)C1CC(=O)N(c2nc(-c3ccccc3)cs2)C1)c1ccccc1 (stereo not given)	.	.	25µM
O=C(Oc1ccc(N(Cc2cccs2)C2=NS(=O)(=O)c3ccccc32)cc1)c1ccc(Cl)cc1	.	.	32µM
Cc1cc(N)c2ccccc2[n+]1CCCCCCCCCC[n+]1c(C)cc(N)c2ccccc21	.	12.6µM!	?
COc1ccc(N2C(=O)CC(Sc3ncn[nH]3)C2=O)c(OC)c1 (stereo not given)	.	.	?
C/C(CCc1ccc2c(c1)OCO2)=N\NC(=O)c1ccc(C)cc1C	.	/	/
Cc1ccc(N=Nc2c(O)ccc3cc(S(=O)(=O)O)ccc23)cc1	.	.	?
SMILES	NS1 inh	Cruzain Triton	Cruzain noTriton
N#Cc1ccc(C23CC4(C2)[C@H](CN(Cc2ccc(-c5ccccc5)cc2)[C@@H]4c2ccccc2)C3c2ccccc2)cc1 (stereo not given in full)	.	.	12.6µM
Cc1ccc(-c2nc(CS(=O)(=O)CC(=O)NCc3ccc(Cl)cc3)c(C)o2)cc1	/	.	.
O=C(Nc1cccc(-c2nc3cccnc3s2)c1)C1c2ccccc2Oc2ccccc21	?	.	20µM
COc1cccc(C(=O)NC2CCN(CC(=O)Nc3nccs3)CC2)c1	.	.	.
Nc1c(C(=O)NCCc2ccccc2)nnn1CC(=O)Nc1ccc(Cl)cc1	/	.	25µM
COc1ccccc1NC(=O)c1cc(S(=O)(=O)N2CCN(c3ccccc3Cl)CC2)ccc1F	/	.	10µM
Clc1nc(-c2n[nH]nc2Cl)n[nH]1	.	.	?
O=C(CNC(=O)/C(=C/c1ccccc1)NC(=O)c1ccc(Br)cc1)OCc1ccccc1	.	?	.
COc1ccc2c(=O)c3c(=O)n(Cc4ccco4)c(-c4ccc(C)cc4)nc3oc2c1	.	.	.
O=S1(=O)c2ccccc2N(Cc2ccc(Cl)cc2)c2ccccc21	/	.	.
C=C(C)C(=O)OC	/	.	.
O=C(Oc1ccc(N(Cc2cccs2)C2=NS(=O)(=O)c3ccccc32)cc1)c1ccccc1	.	.	?
COc1ccc(N2C(=O)/C(=C/c3ccc([N+](=O)[O-])cc3)C=C2c2ccccc2)cc1	.	.	16µM
CC1CCc2c(sc(NC(=O)c3ccc(Cn4cc([N+](=O)[O-])cn4)o3)c2C#N)C1 (stereo not given)	.	.	.
COc1ccc(NC(=O)c2ccc3c(c2)c(C)c(C)n3Cc2ccc(F)cc2)c(OC)c1	/	.	?
Cc1ccsc1-c1nc(C(N)=O)c2[nH]c(=O)n(-c3ccc(Cl)cc3)c2n1	.	.	10µM
COCCNc1nc(C)nc2c1nc(-c1ccccc1)n2CC1CCN(C)CC1	/	.	.
O=C1c2ccccc2-c2onc3c(Oc4ccccc4)cc(O)c1c23	.	.	20µM
CC(C)(C)C1CCc2onc(C(=O)Nc3cccc(O)c3)c2C1 (stereo not given)	.	.	.
Cc1nn(-c2ccccc2)c(N)c1C(O)(CC(=O)C(F)(F)F)C(F)(F)F (stereo not given)	.	.	.
CC(C)NC(=O)CSc1nc(-c2cccs2)cc(-c2ccccc2)c1C#N	.	.	20µM
CCN(CC)CCSc1nnc2c3cc(F)ccc3n(Cc3ccccc3)c2n1	.	/	/
CCOc1ccc(N(C(C)=O)C2C=CS(=O)(=O)C2)cc1 (stereo not given)	.	.	.
CCCCCCn1c(O)c(/C=C2\C=NN=C2c2ccccc2)sc1=S	.	.	16µM
CC1CCc2c(sc(NC(=O)c3ccc(-c4ccccc4[N+](=O)[O-])o3)c2C#N)C1 (stereo not given)	.	.	10µM
SMILES	NS1 inh	Cruzain Triton	Cruzain noTriton
O=C(c1ccc2c(c1)N(Cc1ccc(F)cc1)C(=O)c1ccccc1S2=O)N1CCC(Cc2ccccc2)CC1 (stereo not given)	/	.	.
CC1=C(C(=O)Nc2ccccc2)C(c2ccccc2Cl)n2ncc(C(=O)Nc3cccc(C)c3)c2N1 (stereo not given)	/	.	20µM
O=C(CNC(=O)c1ccc(F)cc1)OCc1cc(=O)n2ccsc2n1	/	.	.
COC(=O)c1cccc(C23CC4(C2)[C@H](CN(Cc2ccc(-c5ccccc5)cc2)[C@@H]4c2ccccc2)C3c2ccc(Cl)nc2)c1 (stereo not given in full)	.	.	7.94µM
Cn1c(=O)cc(SCC(=O)N2CCN(c3ccccc3F)CC2)c2ccccc21	/	.	?
Cc1ccccc1NC(=O)C1CC(Cl)=CCC1C(=O)O (stereo not given)	.	.	.
COc1cc(NC(=O)c2cc(Cl)ccc2Cl)ccc1NC(=O)c1cc2ccccc2o1	/	.	16µM
O=C(CN(c1cccc(C(F)(F)F)c1)S(=O)(=O)c1ccc(Cl)c([N+](=O)[O-])c1)NCc1ccccc1	.	.	.
O=c1c(-c2cc(F)cc(F)c2)nc2cncnc2n1Cc1ccccc1Cl	/	.	25µM
CN(C)c1ccc(C(CNC(=O)c2ccccc2Cl)N2CCc3ccccc32)cc1 (stereo not given)	/	.	32µM
CN(C)c1cccc(C(=O)OCC(=O)Nc2ccccc2Sc2ccccc2)c1	.	?	?
COc1ccccc1/C=C/C1=NC(=C\C=C/c2ccccc2)/C(=O)O1	?	.	25.1µM
Cc1nc(C)c(-c2csc(Nc3ccccn3)n2)s1	.	/	/
Cc1cc(C)n(-c2ccc3nnc(C)n3n2)n1	.	/	/
Cc1ccc(C)c(NC(=O)c2cc(S(=O)(=O)N3CCN(c4cccc(Cl)c4)CC3)ccc2F)c1	/	.	7.9µM
